Data: PubChem BioAssay (Tox21)
Several values for one entry are separate records, joined by “and”; a condition that tells them apart may be missing. Equal entries are not always repeated. Records with an inconclusive call do not appear. Where a call stands in place of a potency, no number is given. Activity calls are given as the source filed them. The call rests on the fitted dose curve.

assay: qHTS assay to identify small molecule antagonists of the estrogen receptor alpha (ER-alpha) signaling pathway using the BG1 cell line (AID 743080); settings: BG1Luc4E2 ERE-luciferase antagonist mode, luminescence; activity change, negative = inhibition: at 70.3 µM (top of the series) unless noted;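 further: BG1 cells stimulated with 17beta-estradiol alongside compound; nearly all actives have a fitted effect of over 25% in size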
Text: National Center for Advancing Translational Sciences [NCATS]
NIH Chemical Genomics Center [NCGC]
U.S. Environmental Protection Agency [EPA]
National Institutes of Environmental Health Sciences [NIEHS]
National Toxicology Program [NTP]
U.S. Food and Drug Administration [FDA]
Estrogen receptor (ER), a nuclear hormone receptor, plays an important role in development, metabolic homeostasis and reproduction. Endocrine disrupting chemicals (EDCs) and their interactions with steroid hormone receptors like ER causes disruption of normal endocrine function. Therefore, it is important to understand the effect of environmental chemicals on the ER signaling pathway. To identify ER antagonists, BG1-Luc-4E2 cell line (provided by Dr. Michael Denison from University of California) has been used to screen the Tox21 10K compound library. BG1Luc4E2 cell line endogenously expresses full-length ER-alpha and is stably transfected with a plasmid containing four estrogen responsive elements (ERE) upstream of a luciferase reporter gene.
Tox21 Assay Protocol Summary:
BG1-Luc-4E2 cells were cultured in phenol red free assay medium containing 10% charcoal stripped FBS for 5 days before the assay was performed. The cells were dispensed at 4,000 cells/4 uL of assay medium per well into white wall/solid-bottom 1536-well plates using a Multidrop Combi (ThermoFisher Scientific, Waltham, MA) dispenser. The assay plates were incubated at a 37C and 5% CO2 for 24 h, and then 23 nL of compounds dissolved in DMSO, positive controls or DMSO only was transferred to the assay plate using a Pintool station (Kalypsys, San Diego, CA), followed by addition of 1 uL of 17beta-estradiol in assay medium using a Flying Reagent Dispenser (Aurora Discovery, San Diego, CA). After the plates were incubated at 37 C and 5% CO2 for 21.5 h, 1 uL of CellTiter-Fluor reagent (Promega, Madison, WI) of measuring cytotoxicity was added using Flying Reagent Dispenser (FRD) to each well. The assay plates were incubated at 37 C and 5% CO2 for additional 30 min and the fluorescence intensity was quantified by a ViewLux plate reader (PerkinElmer, Shelton, CT). For measuring luciferase reporter gene activity, 4 uL of ONE-Glo reagent (Promega) was added to each plate using an FRD and luminescence was quantified by a ViewLux plate reader after 30 min incubation at room temperature.
Potency means the concentration at half of the fitted maximal effect.

Row | Compound | Potency | activity change, negative = inhibition
1 | C[N+](C)(C)Cc1ccccc1 | inactive | –
2 | CCNc1nc(Cl)nc(NCC)n1 | inactive | –
3 | O=C(O)C(Cl)Cl | inactive | –
4 | COCC(=O)N(c1c(C)cccc1C)C(C)C(=O)OC (stereo unspecified) | inactive | –
5 | O=C(O)c1nc(Cl)ccc1Cl | inactive | –
6 | C[C@]12CCC(=O)C=C1CC[C@@H]1[C@@H]2CC[C@]2(C)C(=O)CC[C@@H]12 | inactive | –
7 | Oc1ccccc1-c1ccccc1 | inactive | –
8 | CCCCCCCCCCCCCC[P+](CCCCCC)(CCCCCC)CCCCCC | 4.88 µM (active) and 3.89 µM (active) and 3.43 µM (active) | –
9 | Nc1ccc(-c2ccc(N)c(Cl)c2)cc1Cl | 64 µM (active) | –
10 | OCCOc1ccccc1 | inactive | –
11 | O=P1(N(CCCl)CCCl)NCCCO1 (stereo unspecified) | inactive | –
12 | C1CCC(NC2CCCCC2)CC1 | inactive | –
13 | CC(Cl)(Cl)C(=O)O | inactive | –
14 | CCCn1cc[n+](C)c1 | inactive | –
15 | CC[n+]1ccccc1 | inactive | –
16 | Cc1cc(Cl)ccc1OCC(=O)O | inactive | –
17 | Nc1ccc(Cl)cc1 | inactive | –
18 | CCC(=O)C(CC(C)N(C)C)(c1ccccc1)c1ccccc1 (stereo unspecified) | inactive | –
19 | CCCCCCCCCCn1cc[n+](C)c1 | – | -3.71% [at 95 µM] (active)
20 | COP(=O)(OC)OC=C(Cl)Cl | inactive | –
21 | CNC | inactive | –
